Laboratory results reported in PubChem BioAssay (NCI).
About 83,000 compounds went through this panel and 20% of them were active in at least one assay; those are over-represented in the sample as a whole.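 Growth was measured after 48 h exposure to one concentration of compound in 96-well plates. Values under 10 count as active.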 The source made the active and inactive calls.

What was measured:
Test in all cases: NCI-60 one-dose screen, 48 h (100 = growth as untreated, 0 = no growth, -100 = all killed)
Details in all cases: 10 µM unless noted
RPMI-8226 leukemia = tested on: RPMI-8226 leukemia
OVCAR-8 ovarian = tested on: OVCAR-8 ovarian
OVCAR-5 ovarian = tested on: OVCAR-5 ovarian
OVCAR-4 ovarian = tested on: OVCAR-4 ovarian
SK-OV-3 ovarian = tested on: SK-OV-3 ovarian
IGROV1 ovarian = tested on: IGROV1 ovarian
OVCAR-3 ovarian = tested on: OVCAR-3 ovarian
HS 578T breast = tested on: HS 578T breast
NCI/ADR-RES ovarian = tested on: NCI/ADR-RES ovarian
T-47D breast = tested on: T-47D breast

Measured: growth

Cc1cc(C)n(-c2nc(-c3cccs3)c(C#N)c(=O)[nH]2)n1
inactive: RPMI-8226 leukemia 105% | OVCAR-8 ovarian 102% | OVCAR-5 ovarian 105% | OVCAR-4 ovarian 91.1% | SK-OV-3 ovarian 90.9% | IGROV1 ovarian 108% | OVCAR-3 ovarian 94.7% | HS 578T breast 106% | NCI/ADR-RES ovarian 85.7% | T-47D breast 80.6%

O=C(CCl)N1CCCc2ccccc21
inactive: RPMI-8226 leukemia 102% | OVCAR-8 ovarian 107% | OVCAR-5 ovarian 99.2% | OVCAR-4 ovarian 102% | SK-OV-3 ovarian 119% | IGROV1 ovarian 106% | OVCAR-3 ovarian 94.9% | HS 578T breast 105% | NCI/ADR-RES ovarian 96.8% | T-47D breast 106%

Cc1cccc(C)c1Nc1nnc(-c2ccc(F)cc2)o1
inactive: RPMI-8226 leukemia 109% | OVCAR-8 ovarian 109% | OVCAR-5 ovarian 93.9% | OVCAR-4 ovarian 103% | SK-OV-3 ovarian 102% | IGROV1 ovarian 97.9% | OVCAR-3 ovarian 93.6% | HS 578T breast 108% | NCI/ADR-RES ovarian 97.8% | T-47D breast 110%

O=C1Nc2ccc(Cl)cc2/C1=N/c1nc(-c2ccc(Cl)cc2)cs1
active: RPMI-8226 leukemia -2.3% | OVCAR-8 ovarian 3.67% | SK-OV-3 ovarian 1.76% | OVCAR-3 ovarian -13.6% | T-47D breast -3.94%
inactive: OVCAR-5 ovarian 26.2% | OVCAR-4 ovarian 34.9% | IGROV1 ovarian 16.6% | HS 578T breast 13.7% | NCI/ADR-RES ovarian 57.7%

O=c1nc(-c2ccccc2)c2cc(-c3ccc(N4CCCC4)nc3)ccc2[nH]1
inactive: RPMI-8226 leukemia 71.6% | OVCAR-8 ovarian 89.2% | OVCAR-5 ovarian 98.7% | OVCAR-4 ovarian 85.3% | SK-OV-3 ovarian 80.6% | IGROV1 ovarian 66.1% | OVCAR-3 ovarian 44.7% | HS 578T breast 67.8% | T-47D breast 62.3%

C=C(C)[C@@H]1CC[C@]2(C(=O)N=C=S)CC[C@]3(C)[C@H](CC[C@@H]4[C@@]5(C)CCC(=O)C(C)(C)[C@@H]5CC[C@]43C)[C@@H]12
inactive: RPMI-8226 leukemia 16.1% | OVCAR-8 ovarian 24.3% | OVCAR-5 ovarian 49.1% | OVCAR-4 ovarian 31.4% | SK-OV-3 ovarian 14.7% | IGROV1 ovarian 66.2% | OVCAR-3 ovarian 25.7% | HS 578T breast 33% | NCI/ADR-RES ovarian 28.2% | T-47D breast 18.1%

CC(=O)c1ccc(NC(=O)CSc2nnc(-c3cc(-c4ccc(Cl)cc4)nc4ccccc34)o2)cc1
inactive: RPMI-8226 leukemia 25.5% | OVCAR-8 ovarian 82% | OVCAR-5 ovarian 96.7% | OVCAR-4 ovarian 71.1% | SK-OV-3 ovarian 90.1% | IGROV1 ovarian 92.7% | OVCAR-3 ovarian 107% | HS 578T breast 110% | T-47D breast 79.1%

CCCn1c(N)c(C(N)=O)sc1=S
inactive: RPMI-8226 leukemia 94.5% | OVCAR-8 ovarian 106% | OVCAR-5 ovarian 90.8% | OVCAR-4 ovarian 111% | SK-OV-3 ovarian 103% | IGROV1 ovarian 100% | OVCAR-3 ovarian 103% | HS 578T breast 95.7% | T-47D breast 94.8%

CN1CC=C(c2cc(NC(=O)Nc3ccc(Oc4ccnc(NC(=O)C5CC5)c4)c(F)c3)cc(C(F)(F)F)c2)CC1
active: RPMI-8226 leukemia -28% | OVCAR-8 ovarian -2.13% | OVCAR-5 ovarian 7.5% | OVCAR-4 ovarian 3.24% | IGROV1 ovarian 2.9% | OVCAR-3 ovarian 8.26% | HS 578T breast -17.3% | T-47D breast -0.194%
inactive: SK-OV-3 ovarian 17.1%

CCCn1c2cc(OCc3cn(-c4ccc(Cl)cc4)nn3)ccc2c2ccnc(C)c21
inactive: RPMI-8226 leukemia 23.3% | OVCAR-8 ovarian 49.9% | OVCAR-5 ovarian 78% | OVCAR-4 ovarian 55.5% | SK-OV-3 ovarian 73.9% | IGROV1 ovarian 74% | OVCAR-3 ovarian 59.3% | HS 578T breast 75% | T-47D breast 52.2%

COCCOCCOCc1n(Cc2ccc3ccccc3c2)c2ccccc2[n+]1Cc1ccc2ccccc2c1
active: RPMI-8226 leukemia -6.22% | OVCAR-8 ovarian 9.98% | SK-OV-3 ovarian 2.88% | IGROV1 ovarian -7.12% | OVCAR-3 ovarian 7.16% | T-47D breast -3.39%
inactive: OVCAR-5 ovarian 21.4% | OVCAR-4 ovarian 17% | HS 578T breast 39.9%

COc1ccc(-c2cn(-c3ccc(Cl)cc3)c(=S)[nH]2)cc1OC
inactive: RPMI-8226 leukemia 12.9% | OVCAR-8 ovarian 53% | OVCAR-5 ovarian 64.1% | OVCAR-4 ovarian 86.8% | SK-OV-3 ovarian 79.3% | IGROV1 ovarian 49.4% | OVCAR-3 ovarian 88.4% | HS 578T breast 100% | T-47D breast 68.1%

O=C(Nc1ccc2ncnc(Nc3ccc(F)c(Cl)c3)c2c1)c1ccccc1
active: OVCAR-4 ovarian -39.8%
inactive: RPMI-8226 leukemia 66.9% | OVCAR-8 ovarian 79.1% | OVCAR-5 ovarian 83.9% | SK-OV-3 ovarian 45.1% | IGROV1 ovarian 28.5% | OVCAR-3 ovarian 32.5% | HS 578T breast 82.8% | T-47D breast 45.3%

COc1cc(NC(=O)Nc2cnc(Nc3ccc(N4CCOCC4)cc3)nc2Oc2ccc(F)cc2)cc(OC)c1
inactive: RPMI-8226 leukemia 81.3% | OVCAR-8 ovarian 73.4% | OVCAR-5 ovarian 113% | OVCAR-4 ovarian 60% | SK-OV-3 ovarian 102% | IGROV1 ovarian 94.2% | OVCAR-3 ovarian 97.8% | HS 578T breast 85.7% | NCI/ADR-RES ovarian 95.4% | T-47D breast 53.5%

Nc1ccc(C2=NN(C(=O)c3cc(-c4ccc(Cl)cc4)nc4ccccc34)C(c3ccccc3)C2)cc1 (stereo unspecified)
inactive: OVCAR-8 ovarian 37.5% | OVCAR-5 ovarian 73.4% | OVCAR-4 ovarian 63.1% | SK-OV-3 ovarian 24.6% | IGROV1 ovarian 50.9% | HS 578T breast 29.4% | NCI/ADR-RES ovarian 12.7% | T-47D breast 30.8%
active: RPMI-8226 leukemia 8.12% | OVCAR-3 ovarian 3.55%

Oc1c(CCl)cc(Cl)cc1Cc1cc(Cl)cc(Cc2cc(Cl)cc(CCl)c2O)c1O
active: RPMI-8226 leukemia 4.65%
inactive: OVCAR-8 ovarian 16.7% | OVCAR-5 ovarian 79.8% | OVCAR-4 ovarian 48% | SK-OV-3 ovarian 36% | IGROV1 ovarian 37.8% | OVCAR-3 ovarian 19.2% | HS 578T breast 26.1% | NCI/ADR-RES ovarian 14% | T-47D breast 22.1%

Cc1nccc2c3ccc(OCc4cn(-c5ccc(Cl)cc5)nn4)cc3n(CC(C)C)c12
active: RPMI-8226 leukemia -35.1%
inactive: OVCAR-8 ovarian 25.2% | OVCAR-5 ovarian 44.2% | OVCAR-4 ovarian 30.5% | SK-OV-3 ovarian 24.2% | IGROV1 ovarian 44.4% | OVCAR-3 ovarian 35.3% | HS 578T breast 38.8% | T-47D breast 14%
